Reference: PubChem BioAssay (Tox21)
Inconclusive results are not listed. Entries that show only a call come without a potency. A number with no mark means an inactive call. The source made the active and inactive calls. Calls follow the shape of the dose curve; as a rule, active = well fitted cell-killing curve with a large enough effect in the repeat runs; inconclusive = weak or mixed curves; inactive = flat fitted curve, though single readings scatter.

test: qHTS assay to identify small molecule antagonists of the estrogen related receptor (ERR) signaling pathway from Tox21 library - cell viability counter screen (AID 1224834); settings: ERR reporter cells viability, CellTiter-Fluor, 17.5 h; series mostly up to 92.4 µM; also: nearly all actives have a fitted effect of over 30% in size
Text: National Center for Advancing Translational Sciences [NCATS]
NIH Chemical Genomics Center [NCGC]
U.S. Environmental Protection Agency [EPA]
National Institutes of Environmental Health Sciences [NIEHS]
National Toxicology Program [NTP]
U.S. Food and Drug Administration [FDA]
Estrogen related receptors (ERRs), the first orphan nuclear receptors discovered, play an important role in the control of cellular energy metabolism. ERRs are required for high-energy production in response to the environmental challenges. ERR-alpha was also identified as an adverse marker for breast cancer progression; ERR-alpha-positive tumors have a poor prognosis. To screen and to identify environmental compounds that perturb the ERR signaling pathways could provide valuable information for potential therapeutic or preventive measures in the treatment of metabolic disease. To differentiate true ERR antagonists or agonist from cytotoxic substances, the assay is multiplexed with cell viability assay.
Tox21 Assay Protocol Summary:
The ERR cells were dispensed at 2,000 cells/5 ul/well in 1536-well white plates using a Multidrop dispenser. After the assay plates were incubated at a 37 C/5% CO2 incubator for 6 hours, 23 nL of compounds dissolved in DMSO, positive and negative controls or DMSO only was transferred to the assay plate by a pin tool. The plates were incubated at 37 C for 17.5 hours. 1 ul/well of CellTiter-Fluor reagent was added into the assay plates using a Flying Reagent Dispenser. After 30-minute incubation at 37 C/5% CO2, the fluorescence intensity in the plates was measured using a ViewLux plate reader.
Potency is read from the fitted curve at half-maximal effect.

Structure (SMILES)	Potency	viability change, negative = cytotoxic
C[Si](C)O[Si](C)C	inactive	–
OCCCCl	inactive	–
CCc1c(C(=O)O)c(=O)cnn1-c1ccc(Cl)cc1	inactive	–
C=CC(C)(CCC=C(C)C)OC(=O)/C=C/c1ccccc1 (stereo not given)	inactive	–
CC(=O)c1ccccc1N	inactive	–
CCCC(=O)OCC(COC(=O)CCC)OC(=O)CCC	inactive	–
CC1(C)COCN1	inactive	–
CCCCCCCC/C=C\CCCCCCCC(=O)NCc1ccc(O)c(OC)c1	inactive	–
Cc1cccc(N(C)C)c1	inactive	–
c1cc[nH]c1	inactive	–
C=CC(C)C#N (stereo not given)	inactive	–
CC(C)=CCCC(C)CCOC(=O)C(C)C (stereo not given)	inactive	–
CCCCCCCCCCCCCCNCCO	inactive	–
CC1CCCCC1	inactive	–
COc1cccc(OC)c1O	inactive	–
O=C=NCc1cccc(CN=C=O)c1	–	0.396% [at 19 µM]
Cc1cn[nH]c1	inactive	–
O=C1NCCN1CCN1CCC(c2cn(-c3ccc(F)cc3)c3ccc(Cl)cc23)CC1	26.6 µM (active)	–
Cc1ccc2ccc3cccc4ccc1c2c34	inactive	–
c1ccc(Nc2cccc3ccccc23)cc1	inactive	–

Structure (SMILES)	Potency	viability change, negative = cytotoxic
CCCCOC(=O)C(C)CC (stereo not given)	inactive	–
COc1nccnc1CC(C)C	inactive	–
CCCCCCCC(C)=O	inactive	–
CC(C)(C)C1=CC(=O)C=C(C(C)(C)C)C1=O	inactive	–
O=S(O)O	–	0.472% [at 19 µM]
Oc1c(Br)cc(Br)c2cccnc12	23.7 µM (active)	–
N[C@@H](CSSC[C@H](N)C(=O)O)C(=O)O	–	4.71% [at 0.349 µM]
CN(C)CCN1CCOCC1	inactive	–
C=CCCCCCCC=C	inactive	–
CN1CN(C)CN(C)C1	inactive	–
Brc1ccccn1	inactive	–
CC(C)CCOCCC(C)C	inactive	–
CN(C)CCCN1c2ccccc2Sc2ccc(C(F)(F)F)cc21	29.8 µM (active)	–
CCOC(=O)CC(C)O (stereo not given)	inactive	–
CC(C)c1ccccc1N	inactive	–
C=C(c1ccc(C(=O)O)cc1)c1cc2c(cc1C)C(C)(C)CCC2(C)C	54.5 µM (active)	–
CC1CNCC(C)O1 (stereo not given)	inactive	–
C[C@@]12C(=O)OC(=O)[C@]1(C)C1CCC2O1	6.68 µM (active)	–
CO[Si](CCC1CCC2OC2C1)(OC)OC (stereo not given)	inactive	–
CCCCCCCC(OC)OC	inactive	–
